Screen size: about 220,000 compounds; about 910 (0.41%) were called active. The full list was thinned out, with actives kept by preference. Potency and affinity values are given separately. Values without a mark were called inactive.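 Rule for the calls: active = primary inhibition above the hit cutoff, then over 50% inhibition at one or more dose response concentrations (cut at about 23% in these data, passing the limit was not always enough); inconclusive = conflicting primary data, or primary hits not chosen for dose response; inactive = low primary inhibition, or under 50% at every dose.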 Where a SMILES comes first, the peptide text is derived from it.
These compounds were tested against Aminopeptidase N (Plasmodium falciparum (isolate 3D7)) (UniProt O96935) (assay: malaria alanyl aminopeptidase activity blockers – biochemical, fluorogenic H-Leu-NHMec substrate, 1536-well (AID 1445;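 note: plate controls were DMSO full reaction for no effect and no enzyme background for full effect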)). Conditions: recombinant M1AAP, H-Leu-NHMec fluorogenic kinetic assay; at 30 µM, hits give high values unless noted.
Aminopeptidase N (Plasmodium falciparum (isolate 3D7)), sequence (O96935 whole entry, looked up): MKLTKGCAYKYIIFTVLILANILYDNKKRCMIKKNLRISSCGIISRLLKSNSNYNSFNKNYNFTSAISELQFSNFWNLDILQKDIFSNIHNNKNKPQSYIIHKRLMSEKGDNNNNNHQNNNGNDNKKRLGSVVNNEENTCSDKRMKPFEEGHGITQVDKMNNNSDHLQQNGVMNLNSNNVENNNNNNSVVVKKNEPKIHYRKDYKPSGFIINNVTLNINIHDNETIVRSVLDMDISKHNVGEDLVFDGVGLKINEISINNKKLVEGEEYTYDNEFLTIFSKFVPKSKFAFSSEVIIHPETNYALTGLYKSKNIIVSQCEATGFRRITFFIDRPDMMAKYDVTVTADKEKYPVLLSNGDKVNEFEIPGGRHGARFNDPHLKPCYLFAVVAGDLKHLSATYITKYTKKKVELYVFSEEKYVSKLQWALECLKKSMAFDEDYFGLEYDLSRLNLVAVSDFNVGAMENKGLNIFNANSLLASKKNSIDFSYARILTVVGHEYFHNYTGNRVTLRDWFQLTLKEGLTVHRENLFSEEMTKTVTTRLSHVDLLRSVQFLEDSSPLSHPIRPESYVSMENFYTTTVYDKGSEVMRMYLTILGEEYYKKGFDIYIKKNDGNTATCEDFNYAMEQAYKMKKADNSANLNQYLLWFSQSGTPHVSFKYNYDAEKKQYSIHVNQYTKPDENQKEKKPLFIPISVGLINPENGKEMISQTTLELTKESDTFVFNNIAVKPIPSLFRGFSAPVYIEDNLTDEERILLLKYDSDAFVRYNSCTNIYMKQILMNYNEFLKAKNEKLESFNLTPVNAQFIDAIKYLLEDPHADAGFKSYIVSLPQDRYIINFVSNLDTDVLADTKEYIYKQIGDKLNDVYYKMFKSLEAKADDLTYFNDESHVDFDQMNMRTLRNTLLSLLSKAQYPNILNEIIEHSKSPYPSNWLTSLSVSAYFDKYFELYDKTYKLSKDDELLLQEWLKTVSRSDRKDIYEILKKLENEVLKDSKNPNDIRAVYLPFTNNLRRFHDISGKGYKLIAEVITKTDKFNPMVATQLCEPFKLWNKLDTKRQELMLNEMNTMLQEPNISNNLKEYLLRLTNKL

| SMILES | inhibition |
| --- | --- |
| Cn1c(=O)c(C(=O)COC(=O)c2cc(-c3ccccc3)nc3ccccc23)c(N)n(Cc2ccccc2)c1=O | 3.89% |
| CCCc1c(C(=O)NNc2cc(C(F)(F)F)ccc2Cl)cnn1-c1ccccc1 | -1.62% |
| O=C(N/N=C\c1ccc(-c2ccccc2[N+](=O)[O-])o1)C1COc2ccccc2O1 (centres undefined) | 5.3% |
| O=C(CN1C(=O)/C(=C/c2ccccc2)SC1=S)NNC(=O)c1ccccc1O | 6.33% |
| O=C(COc1ncnc2ccccc12)N1CCN(S(=O)(=O)c2ccccc2)CC1 | 28.2% (active) |
| O=S(=O)(Nc1nc2ccc(S(=O)(=O)N3CCCC3)cc2s1)c1ccc(F)cc1 | 17.8% |
| CC(=O)N(c1ccc2oc(=O)sc2c1)S(=O)(=O)c1cccs1 | 21.6% |
| CCCN(CCC)c1ncnc2c1cnn2-c1ccc(OC)cc1 | 2.75% |
| Cc1cccc(OCC(=O)N2CCN(C(=O)CCC3CCCC3)CC2)c1 | 22.4% |
| NNC(=O)C1CC1c1ccccc1 (centres undefined) | -1.25% |
| CC(C)[C@H](NC(=O)[C@H](CC(=O)O)NC(=O)[C@H](CCCCN)NC(=O)[C@@H](N)CCCN=C(N)N)C(=O)N[C@@H](Cc1ccc(O)cc1)C(=O)O (H-RKDVY-OH) | -1.63% |
| COc1cccc(CNc2cnc3ccccc3c2)c1O | 2.44% |
| O=C(COC(=O)c1ccncc1)NCCCc1ccccc1 | 2.54% |
| CCOC(=O)Cc1nnc(NC(=O)C(CC)Sc2nnc3c4ccccc4n(C)c3n2)s1 (centres undefined) | 23.4% (active) |
| Cc1ccccc1OCC(=O)NNC(=O)Nc1ccccc1 | 11.5% |
| O=C(COC(=O)Cc1ccc(S(=O)(=O)N2CCOCC2)s1)NCCc1ccccc1 | 5.27% |
| COc1ccc(NC(=S)NNc2ccc([N+](=O)[O-])cc2S(=O)(=O)Nc2ccc(C)cc2C)cc1 | 5.53% |
| O=c1cc2oc3cc(O)c(O)cc3c(-c3ccccc3O)c-2cc1O | 13.8% |
| CC(C)(C)NC(=O)CSc1nnc(Cc2ccccc2)n1CC1CCCO1 (centres undefined) | 2.88% |
| NNC(=O)c1ccc(O)cc1O | 11.6% |

| SMILES | inhibition |
| --- | --- |
| COc1ccc(C(=O)COc2ccc(F)cc2)c(O)c1C | 0.41% |
| Cc1cc(=O)oc2cc3c(cc12)OCCO3 | 9.01% |
| COc1ccc(/C=N/NC(=O)c2ccc(N)cc2)cc1Cn1cc([N+](=O)[O-])cn1 | 16.6% |
| CC1(CC(=O)N/N=C/c2cc([N+](=O)[O-])c(O)cc2O)OCCO1 | 9.24% |
| O=C1CC(c2ccccc2F)c2c(c3ccccc3[nH]c2=O)O1 (centres undefined) | 0.7% |
| CCCc1cc(=O)oc2c(C)c(O)c(CN3CCCCC3)cc12 | -4.01% |
| Cc1ccc(C(=O)Nc2ccc3c(c2)CCC3)o1 | 6.8% |
| COC(=O)C1=NN(C(=O)c2cccc(Cl)c2)C(O)(C(C)(C)C)C1 (centres undefined) | 33.3% |
| O=C(NCc1ccccn1)C1CCN(S(=O)(=O)c2cc(Cl)ccc2Cl)CC1 | 3.1% |
| Cc1ccsc1C1NC(=O)c2c(sc3c2CCCC3)N1 (centres undefined) | -10.2% |
| COc1cccc(NC(=O)C2CCN(S(=O)(=O)c3ccc4c(c3)OCCO4)CC2)c1 | 43% (active) |
| C=CCOC(=O)C(=O)/C=C/c1csc2ccccc12 | 1.93% |
| O=C(CN1CCN(c2ccccc2)CC1)Nc1nnc(-c2ccccc2)s1 | -5.83% |
| CCN(CC)CC(C)(C)NS(=O)(=O)c1ccc(Cl)cc1 | -1.17% |
| Cc1ccccc1NS(=O)(=O)c1cc(C(=O)N2CCCC2)ccc1C | 4.97% |
| O=CN1N=C(c2ccccc2)CC1c1ccccc1[N+](=O)[O-] (centres undefined) | 0.38% |
| O=C(COc1ccccc1[N+](=O)[O-])Nc1cccnc1 | 7.9% |
| O=C1OCC2=C1C(c1ccccc1)CC(=O)N2c1ccccc1 (centres undefined) | 5.38% |
| COC(=O)C(C(C)=O)C1=C/C(=N\S(=O)(=O)c2ccc(C)cc2)c2ccccc2C1=O (centres undefined) | 12.9% |
| Cc1cc2nc(N=C(N)N)nc(C)c2cc1C | 9.31% |

| SMILES | inhibition |
| --- | --- |
| O=C(CCN1CCOCC1)Nc1cccc(Br)c1 | -4.3% |
| CCN(CC)S(=O)(=O)c1ccc(N/N=C/c2ccccc2OCC(=O)O)c([N+](=O)[O-])c1 | 11.3% |
| CCn1c(C)nc2cc(C(=O)NNC(=S)Nc3ccc(Cl)cc3)ccc21 | -13.2% |
| Cc1cccc(S(=O)(=O)Nc2nc3ccccc3nc2NCc2ccco2)c1 | 14.8% |
| Cc1ccc(S(=O)(=O)Nc2ccc3oc(=O)sc3c2)c(C)c1 | 21.7% |
| Cc1occc1C(=O)NCCCc1ccccc1 | 0.03% |
| COc1ccc(-c2csc(NC(=O)c3cccs3)c2C(=O)O)cc1OC | 19.5% |
| O=C(CN(c1ccccn1)S(=O)(=O)c1ccccc1)Nc1ccccc1 | -0.68% |
| NC(=O)N/N=C/c1cn(-c2ccccc2)nc1-c1cccs1 | 4.92% |
| COc1ccc(S(=O)(=O)N2CCN(C)CC2)cc1Br | -2.63% |
| COc1ccc(OC)c(C(C)NC(=O)c2ccc(Br)cc2)c1 (centres undefined) | 6.29% |
| CS(=O)(=O)N(Cc1ccc(C(=O)NC2CCCCC2O)cc1)c1ccccc1 (centres undefined) | 4.69% |
| Cc1cc(C)nc(NS(=O)(=O)c2cccs2)c1 | -0.13% |
| CCCn1c2ccccc2c2nnc(SCC(=O)Nc3cc(C)on3)nc21 | 10.3% |
| O=C(NCc1cccs1)C1CCN(S(=O)(=O)c2cccc3nsnc23)CC1 | 6.27% |
| CCn1c(SCC(=O)N/N=C/c2cc(OC)c(O)c(OC)c2)nc2ccccc21 | 3.33% |
| CC1=Nn2c(nc(-c3ccccc3)c2-c2ccccc2)N(CC(N)=O)C(=O)C1 | -0.64% |
| Cc1ccc(Nc2cc(-n3nc(C)cc3C)ncn2)cc1 | 26.7% (active) |
| O=C(O)CSc1cc(C(=O)c2cc(F)ccc2O)cn2c(=O)c3c(-c4ccccc4)csc3nc12 | 21.3% |

— PubChem BioAssay AID1445 (SRMLSC, 2008)
